ELG1 genotoxic: qHTS screen for small molecules that induce genotoxicity in human embryonic kidney (HEK293T) cells expressing luciferase-tagged ELG1; 330,000 tested, 1.3% active; HEK293T ELG1-luciferase reporter, luminescence, 16 h; Potency, µM (highest dose often 46 µM), most hits filed as activators; note: nearly all actives have a fitted effect of over 60% in size
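Luminescence read-out: rising ELG1-luciferase signal, reflecting elevated ELG1 protein under genetic stress, flags genotoxic compounds. Cells were treated for 16 hr at 37 °C before ONE-Glo detection.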
SMN2 splice enh: qHTS Assay for Enhancers of SMN2 Splice Variant Expression | HEK293 SMN2-luciferase splicing reporter, luminescence, 30-36 h | Potency, µM (doses to about 46.1 µM), most hits filed as activators | 210,000 tested, 2.8% active | AID 1458, 2008; note: nearly all actives have a fitted effect of over 55% in size
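HEK293 cells carry an SMN2 minigene-luciferase reporter in which exon 7 inclusion puts luciferase in frame. Cells were seeded at 2000 cells/well, attached for 10-12 hours, then exposed to compounds for 30-36 hours at 37C before ONE-Glo luminescence.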
NPC1 prom act: qHTS Assay for NPC1 Promoter Activators; Huh7 NPC1 promoter luciferase reporter, 24 h; Potency, µM (series often up to 9.22 µM), hits mostly activators; 320,000 tested, 2.4% active; note: nearly all actives have a fitted effect of over 60% in size
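Stably transfected Huh7 (NPC1 promoter→luciferase), 1500 cells/well in Opti-MEM + 10% FBS, 2 h settle, then compound 24 h at 37 °C. Luminescence after 10 min with Amplite reagent.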
Luc counter: Counterscreen for Luciferase (Kinase-Glo TM) Inhibition; Kinase-Glo luciferase, ATP luminescence, 8 min; Luciferin 4-monooxygenase (Photuris pensylvanica), Q27757; AID 1379, 2008; Potency, µM (top dose mostly 38.3 µM), actives largely listed as inhibitors; 200,000 tested, 0.28% active; note: nearly all actives have a fitted effect of over 60% in size
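Compounds were added to a substrate mix at pH 7.2 (50 mM imidazole, 10 uM ATP, within the enzyme's linear range), followed by Kinase-Glo detection reagent; luminescence was measured after 8 minutes at ambient temperature.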
FLuc modulator: qHTS profiling assay for firefly luciferase inhibitor/activator using purifed enzyme and Km concentrations of substrates (counterscreen for miR-21 project); Luciferin 4-monooxygenase (Photinus pyralis), P08659; purified FLuc, Km substrates, luminescence inhibition; Potency, µM (series often up to 57.5 µM), hits mostly inhibitors; 360,000 tested, 6.9% active; AID 588342, 2011; note: nearly all actives have a fitted effect of over 55% in size
Target sequence (P08659 whole entry, looked up): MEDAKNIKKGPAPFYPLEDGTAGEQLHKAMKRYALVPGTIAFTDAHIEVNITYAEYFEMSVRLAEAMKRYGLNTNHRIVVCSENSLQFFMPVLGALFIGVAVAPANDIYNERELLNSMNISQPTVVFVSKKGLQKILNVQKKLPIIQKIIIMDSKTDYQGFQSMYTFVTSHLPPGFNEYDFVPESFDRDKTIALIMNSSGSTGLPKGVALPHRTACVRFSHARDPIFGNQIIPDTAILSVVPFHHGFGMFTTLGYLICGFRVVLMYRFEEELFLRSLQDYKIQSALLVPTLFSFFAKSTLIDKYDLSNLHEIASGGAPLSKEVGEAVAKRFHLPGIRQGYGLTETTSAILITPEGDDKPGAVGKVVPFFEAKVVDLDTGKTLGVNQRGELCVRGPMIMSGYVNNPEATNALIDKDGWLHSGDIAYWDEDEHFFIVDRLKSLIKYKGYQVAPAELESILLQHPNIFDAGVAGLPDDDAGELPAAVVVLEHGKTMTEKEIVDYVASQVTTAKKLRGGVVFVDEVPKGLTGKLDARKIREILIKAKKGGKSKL
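Biochemical qHTS of compounds, final roughly 60 µM downward over six points, against 10 nM purified firefly luciferase using Km concentrations of substrates (10 uM D-luciferin, 10 uM ATP) in Tris acetate pH 7.5 buffer; luminescence output.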
Rab9 promoter act: qHTS Assay for Rab9 Promoter Activators; Huh7 Rab9 promoter-luciferase reporter, luminescence, 24 h; Potency, µM (titrated, usually from 9.22 µM), most hits filed as activators; 320,000 tested, 2.8% active; note: nearly all actives have a fitted effect of over 60% in size
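Cell-based reporter: Huh7 stable for Rab9 promoter-driven luciferase, plated in reduced-serum medium with 10% FBS at 1500 cells/well, compound-treated 24 h at 37 °C, luminescence read after 10 min reagent.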
A number is an active result; 0 = inactive; ? = inconclusive; - = no result given; [ ] = remark or other dose. In the library only some 7.5% were active in any assay of this set; here they are far more common. Calls come from the whole dose curve; as a rule, active = well fitted curve in the direction sought with a large enough effect; inconclusive = small, poorly fitted or top-dose-only effect, or another doubt; inactive = no such curve, though single readings can be large; an effect the other way counts as inactive or inconclusive.

SMILES	ELG1 genotoxic	SMN2 splice enh	NPC1 prom act	Luc counter	FLuc modulator	Rab9 promoter act
CCN1CCN(C(=O)c2cc3c(s2)-c2c(C)cccc2OC3)CC1	?	-	?	-	10.7µM	3.98µM
Cc1ccc(N2CCN(/N=C/C(Cl)=C/c3ccccc3)CC2)cc1	0	0	0	0	0	0
CC1CCCC(C)N1CC(O)COCc1ccccc1 (centres undefined)	0	-	0	-	0	0
c1ccc(OCCn2c(-c3ccco3)nc3ccccc32)cc1	0	0	0	0	?	0
COc1ccc(-c2noc(-c3ccccc3C(=O)NCc3ccco3)n2)cc1OC	0	0	0	0	19µM	0
CC(=O)c1ccc(OCCCC(=O)NCc2nnc3ccccn23)cc1	0	-	0	-	0	0
Clc1ccc2nc(CSCc3ccccc3)cn2c1	?	13µM	1.6µM	0	7.6µM	2µM
COc1ccccc1NC(=O)COC(=O)C1CC2C=CC1C2 (centres undefined)	0	0	0	0	24µM	0
COc1ccc(-n2cnc3cc(NCc4ccccn4)ccc32)cc1	0	0	0	0	16.9µM	0
CCc1cccc(C)c1NC(=O)Nc1ccc2c(c1)OCO2	0	0	0	0	0	0
CC(C)n1cc(CNC(=O)C2CCC(=O)N(Cc3ccccc3F)C2)cn1 (centres undefined)	0	-	0	-	0	0
C/C(=C\C(=O)c1ccccc1)Nc1ccc(Br)c(Cl)c1	0	0	0	0	21.3µM	?
Cc1ccnc(NC(=O)CNC(=O)COc2ccccc2)c1	?	-	0	-	19µM	0
O=C(NCc1cccnc1)c1cn(-c2ccccc2)nc1-c1ccccc1	0	0	0	0	21.3µM	0
O=C(c1ccccc1)[C@H]1[C@H](c2ccccc2)[C@@]2(N=C(c3ccccc3)OC2=O)C2c3ccccc3C=NN21 (some centres undefined)	0	?	4µM	0	?	4.5µM
C[C@]12CCC3c4ccc(O)cc4CCC3C1CCC2=O (some centres undefined)	-	0	-	0	-	-
CCCCNC(=S)NNC(=O)c1cc(C2CC2)nc2ccccc12	0	-	0	-	24µM	0
Cc1cc2c(cc1S(=O)(=O)CCC(=O)N1CCC(C)CC1)OCC(=O)N2	-	-	-	-	0	-
CCCCC#Cc1nc(NC)c2ncn([C@@H]3O[C@H](CO)[C@@H](O)[C@H]3O)c2n1	-	-	0	-	-	0
COc1ccc(-c2nc3ccccc3c(=O)n2N)cc1	0	0	0	0	0	0
CC(=O)Nc1cccc(C(=O)OCC(=O)c2ccccc2Cl)c1	?	0	3.5µM	0	?	0.79µM
COc1ccc(NCC(=O)N/N=C/C=C\c2ccccc2)cc1	0	0	0	0	?	0
O=C(O)CCC(=O)c1ccc2c(c1)OCCO2	0	0	0	0	0	0
CC(=O)c1ccc(NC(=O)CSc2ccsc2[N+](=O)[O-])cc1	0	0	0	0	0	0
C#Cc1ccc([C@@H]2C=C(C(=O)N3CCN(Cc4ccc5c(c4)OCO5)CC3)O[C@H](OCCCCO)C2)cc1	0	-	0	-	0	0
SMILES	ELG1 genotoxic	SMN2 splice enh	NPC1 prom act	Luc counter	FLuc modulator	Rab9 promoter act
Cc1csc(SCC(=O)Nc2ccc3c(c2)OCCO3)n1	?	?	0	0	21µM	?
Cc1ccc(C)c(Nc2cc(C(=O)NC3CCCCC3)c3ccccc3n2)c1	-	0	-	-	0	-
CC(C)Oc1ccc(S(=O)(=O)N2CCOCC2)cc1NC(=O)c1ccc(N2CCCC2=O)cc1	0	-	0	-	0	0
CCCCNc1nc(N)nc(-c2cc(Cl)ccc2O)n1	?	6.3µM	3.5µM	0	9.5µM	2.8µM
COc1ccc(-c2nc3ccccc3[nH]2)cc1	0.52µM	2.5µM	0.5µM	8.9µM	0.67µM	0.63µM
N#Cc1c(NC(=O)c2ccc([N+](=O)[O-])o2)sc2c1CCC2	?	-	1.58µM	-	4.78µM	1.58µM
CN(C)CCNC(=O)C(=O)C1C(=O)Nc2ccccc21 (centres undefined)	0	0	0	0	0	0
Cc1cc(C(=O)OCC(=O)c2ccc(Br)s2)c(C)o1	0	0	0	0	?	0
CCOC(=O)c1c(C)[nH]c(C(=O)COC(=O)[C@H](C)NC(=O)c2ccccc2Cl)c1C	?	0	0	0	21µM	0
COc1ccc2nc(SCC(=O)N3CCNC3=O)[nH]c2c1	?	?	2.5µM	0	21µM	2µM
CCc1ccc(NC(=O)Cn2ncc3c(C)n(Cc4cccc(Cl)c4)c(C)c3c2=O)cc1	-	0	-	-	0	-
COc1ccccc1-c1cc(C(=O)NCc2ccccc2)no1	0	0	0	0	24µM	0
O=C(c1cc(-c2cccnc2)nc2ccc(Br)cc12)N1CCN(c2ncccn2)CC1	0	0	0	0	21µM	0
COc1cccc(NC(=O)CN(C)C(=O)c2sc3cc(Cl)ccc3c2Cl)c1	0	-	0	-	0	0
CC(C)n1ncc2c(C(=O)Nc3cccc(C#N)c3)cc(C3CC3)nc21	0	-	0	-	0	0
O=C(CN1C(=O)C2(SCC(=O)N2c2ccc(F)cc2)c2ccccc21)NCCc1ccccc1 (centres undefined)	-	-	-	-	0	-
Cc1cc(C(=O)NNC(=S)NC2CCCCC2)cs1	0	-	?	-	0	1.3µM
CCOC(=O)c1csc(-c2sccc2Br)n1	5.2µM	-	2.5µM	-	1.9µM	3.2µM
Cc1ccc(-c2cc(C(=O)N3CCCC3)c3ccccc3n2)s1	0	-	0	-	5.4µM	0[1.84 µM]
O=C(c1ccc(Cl)s1)N1CCc2ccccc21	6.5µM	22µM	?	0	3.8µM	2.5µM
O=C(OCCc1cc2ccccc2c(=O)o1)c1cccc(Br)c1	0	-	0	-	0	0
Cc1ccc(-c2nc3[nH]c(=O)cc(NC(=O)c4cccs4)n3n2)cc1	0	-	0	-	13µM	0
Brc1cc2c(cc1/C=N/Nc1nc3ccccc3s1)OCO2	18µM	?	?	0	0	?
COc1ccc(/C=C/C(=O)N2CCC(c3nc4ccccc4o3)CC2)cc1	-	-	-	-	19µM	-
Cc1ccc(CNC(=O)COC(=O)c2ccc(Br)o2)cc1	0	-	0	-	-	0
CNC(=S)NNC(=O)c1cc(-c2cccnc2)nc2ccccc12	0	-	0	-	0	0
Cc1ccccc1-c1ccc(C(=O)NCc2ccccc2)o1	0	0	0	0	27µM	0
COc1ccc(Cc2nc3ccc(C(=O)NCCc4ccc(OC)c(OC)c4)cc3o2)cc1	-	-	-	-	0	-

From PubChem BioAssay
